Measurements as given in PubChem BioAssay (NCATS).
Inconclusive results are not listed. Active and inactive are the calls of the source. Unless noted, calls come from the whole dose curve; as a rule, active = well fitted curve in the direction sought with a large enough effect; inconclusive = small, poorly fitted or top-dose-only effect, or another doubt; inactive = no such curve, though single readings can be large; an effect the other way counts as inactive or inconclusive.

What was measured:
[1] = target: Ubiquitin carboxyl-terminal hydrolase 1 (Homo sapiens) (UniProt O94782); assay: Inhibitors of USP1/UAF1: Pilot qHTS (AID 504865);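 note: rhodamine fluorescence freed from ubiquitin-rhodamine substrate followed over time; top concentration of the series differs between compounds; % is set by controls: 0 for no effect and ±100 for the full control effect; nearly all actives have a fitted effect of over 35% in size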
In short: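 In 50mM HEPES pH 7.8 containing 0.5mM EDTA, 1mM TCEP, 0.1 mg/ml BSA and 0.01% Tween-20, 1nM USP1/UAF1 is exposed to compound for 15 min, then Ub-Rho (150nM final) is added and fluorescence is read over time.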

[2] = target: Luciferin 4-monooxygenase (Photinus pyralis) (UniProt P08659); assay: Biochemical firefly luciferase enzyme assay for NPC (AID 624030);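 note: purified P. pyralis luciferase at 10 nM with luciferin and ATP substrate; 0% = DMSO and -100% = full luciferase inhibition by PTC124 control; nearly all actives have a fitted effect of over 70% in size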
In short: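 Direct inhibition of firefly luciferase enzyme (10 nM final, 50 mM Tris Acetate) assessed by luminescence within 5 minutes. Percent activity scaled between DMSO and PTC124 positive control, with concentration-effect curves classified by fit quality and response.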

[3] = S16 Schwann cell viability assay (CellTiter-Glo assay) (AID 624031);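 note: native untransfected S16 rat Schwann cells; cellular ATP luminescence as a viability measure; plate controls were DMSO-treated cells for no effect and cell-free wells for full effect; nearly all actives have a fitted effect of over 70% in size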
In short: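 Cells were seeded at 500-750 per well in phenol red-free DMEM with 10% FBS and left overnight. Compounds or DMSO were pinned in, incubation ran 24 h at 37 °C/5% CO2, then CellTiter-Glo reagent was added and luminescence measured.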

[4] = S16 Schwann cell PMP22 intronic element beta-lactamase assay (AID 624044; calls by dose curve;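 note: 0% = DMSO and -100% = potassium clavulanate positive control; nearly all actives have a fitted effect of over 15% in size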); conditions: S16 rat Schwann cells, PMP22 element beta-lactamase FRET, 24 h; ratio activity, negative = inhibition: at 38.3 µM (top of the series) unless noted
In short: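 Rat S16 Schwann cells with beta-Lac driven by a PMP22 intronic element, compound-treated 24 h at 37 °C. LiveBLAzer FRET B/G read: 460 nm normalized to potassium clavulanate vs DMSO; 535 nm FRET as viability; concentration-effect curves classified.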

7G8 = assay: qHTS profiling for inhibitors of Plasmodium falciparum proliferation (AID 504749);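 note: 0% = DMSO vehicle and full inhibition = artemisinin control; nearly all actives have a fitted effect of over 60% in size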; conditions: P. falciparum in erythrocytes, SYBR Green DNA, 72 h; series mostly up to 12.8 µM
In short: (§1)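 Three-day growth assay of blood-stage parasites in erythrocytes (0.3% parasitemia, 2.5% hematocrit) at 37 C, 5% CO2, quantified by SYBR Green DNA staining after overnight detergent lysis.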

CP191 = assay: as above; conditions: P. falciparum in erythrocytes, SYBR Green DNA, 72 h; series mostly up to 28.7 µM
In short: as §1

CP260 = assay: as above; conditions: P. falciparum in erythrocytes, SYBR Green DNA, 72 h; series mostly up to 28.7 µM
In short: as §1

CP291 = assay: as above; conditions: P. falciparum in erythrocytes, SYBR Green DNA, 72 h; series mostly up to 28.7 µM
In short: as §1

Dd2 = assay: as above; conditions: P. falciparum in erythrocytes, SYBR Green DNA, 72 h; series mostly up to 28.7 µM
In short: as §1

ICS = assay: as above; conditions: P. falciparum in erythrocytes, SYBR Green DNA, 72 h; series mostly up to 28.7 µM
In short: as §1

JCK = assay: as above; conditions: P. falciparum in erythrocytes, SYBR Green DNA, 72 h; series mostly up to 28.7 µM
In short: as §1

[5] = NFAT Signaling Pathway (AID 444; active = well fitted curve in either direction with a large enough effect, not every such curve was filed as active;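 note: carbachol stimulus at about its EC50 of 1 µM final; % is set by controls: 0 for no effect and ±100 for the full control effect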); conditions: Jurkat NFAT-bla M1, carbachol, beta-lactamase ratio, 5 h; at 7.69 µM (top of the series)
In short: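 Read-out: CCF4 FRET ratio (460 nm/530 nm) after 1 h RT dye loading, used for %activity and AC50 from titration series. Cells: Jurkat NFAT-β-lactamase/M1 line, treated with compound plus 1 uM carbachol for 5 h, 37 °C.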

Sequence of Ubiquitin carboxyl-terminal hydrolase 1 (Homo sapiens) (O94782 whole entry, looked up): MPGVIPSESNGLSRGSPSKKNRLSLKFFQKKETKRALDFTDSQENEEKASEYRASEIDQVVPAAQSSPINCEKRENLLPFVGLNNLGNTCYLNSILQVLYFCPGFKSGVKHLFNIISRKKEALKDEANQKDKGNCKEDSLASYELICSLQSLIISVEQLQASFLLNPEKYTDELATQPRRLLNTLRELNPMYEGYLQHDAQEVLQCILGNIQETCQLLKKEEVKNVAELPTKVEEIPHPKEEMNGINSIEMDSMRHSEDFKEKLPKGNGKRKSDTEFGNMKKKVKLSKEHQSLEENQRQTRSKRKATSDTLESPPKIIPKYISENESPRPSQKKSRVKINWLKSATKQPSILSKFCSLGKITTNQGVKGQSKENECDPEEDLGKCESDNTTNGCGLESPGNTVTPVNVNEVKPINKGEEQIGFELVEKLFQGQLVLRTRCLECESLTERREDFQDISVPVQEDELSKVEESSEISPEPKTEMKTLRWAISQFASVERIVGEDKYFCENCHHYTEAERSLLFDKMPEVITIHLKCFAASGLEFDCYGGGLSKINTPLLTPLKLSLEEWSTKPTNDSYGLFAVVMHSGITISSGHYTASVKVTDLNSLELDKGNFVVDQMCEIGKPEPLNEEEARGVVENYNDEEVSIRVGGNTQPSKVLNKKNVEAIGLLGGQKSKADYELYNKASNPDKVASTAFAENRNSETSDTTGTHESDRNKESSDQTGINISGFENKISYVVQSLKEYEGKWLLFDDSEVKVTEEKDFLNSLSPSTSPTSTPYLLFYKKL
Sequence of Luciferin 4-monooxygenase (Photinus pyralis) (P08659 whole entry, looked up): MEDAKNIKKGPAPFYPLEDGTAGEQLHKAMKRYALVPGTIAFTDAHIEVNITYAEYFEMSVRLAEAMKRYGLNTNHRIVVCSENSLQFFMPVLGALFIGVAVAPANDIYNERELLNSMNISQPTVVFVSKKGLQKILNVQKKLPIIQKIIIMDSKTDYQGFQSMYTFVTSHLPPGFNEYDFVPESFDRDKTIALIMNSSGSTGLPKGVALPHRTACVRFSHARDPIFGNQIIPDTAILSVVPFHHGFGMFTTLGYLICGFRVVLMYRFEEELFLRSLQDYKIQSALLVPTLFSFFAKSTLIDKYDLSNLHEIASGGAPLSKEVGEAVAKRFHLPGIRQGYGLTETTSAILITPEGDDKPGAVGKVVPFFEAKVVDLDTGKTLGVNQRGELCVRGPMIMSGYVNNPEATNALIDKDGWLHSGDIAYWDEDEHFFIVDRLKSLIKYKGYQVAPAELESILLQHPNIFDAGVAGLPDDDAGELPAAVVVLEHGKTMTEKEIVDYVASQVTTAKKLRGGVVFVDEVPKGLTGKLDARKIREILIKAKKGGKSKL

C[C@]12CC[C@H]3[C@@H](CCC4=CC(=O)CC[C@@]43C)[C@@H]1CC[C@@H]2O
inactive: Potency [1] | Potency [2] | Potency [3] | Potency [4] | Potency (7G8) | Potency (CP191) | Potency (CP260) | Potency (CP291) | Potency (Dd2) | Potency (ICS) | Potency (JCK)

O=C(Nc1ccccc1)N1CCC2(CC1)CCN(C(=O)Oc1ccccc1)CC2
inactive: activity change, negative = inhibition [5] 5.23%
